This is an account of results in ChEMBL document CHEMBL1961873, “Compounds: GSK PKIS; Assays: Nanosyn kinase panel” (2012).

Test [1] concerns the target T1, Muscle, skeletal receptor tyrosine-protein kinase (Homo sapiens) (UniProt O15146).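 Further: reported value is the mean percent inhibition of MuSK kinase.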
T1 sequence (whole entry): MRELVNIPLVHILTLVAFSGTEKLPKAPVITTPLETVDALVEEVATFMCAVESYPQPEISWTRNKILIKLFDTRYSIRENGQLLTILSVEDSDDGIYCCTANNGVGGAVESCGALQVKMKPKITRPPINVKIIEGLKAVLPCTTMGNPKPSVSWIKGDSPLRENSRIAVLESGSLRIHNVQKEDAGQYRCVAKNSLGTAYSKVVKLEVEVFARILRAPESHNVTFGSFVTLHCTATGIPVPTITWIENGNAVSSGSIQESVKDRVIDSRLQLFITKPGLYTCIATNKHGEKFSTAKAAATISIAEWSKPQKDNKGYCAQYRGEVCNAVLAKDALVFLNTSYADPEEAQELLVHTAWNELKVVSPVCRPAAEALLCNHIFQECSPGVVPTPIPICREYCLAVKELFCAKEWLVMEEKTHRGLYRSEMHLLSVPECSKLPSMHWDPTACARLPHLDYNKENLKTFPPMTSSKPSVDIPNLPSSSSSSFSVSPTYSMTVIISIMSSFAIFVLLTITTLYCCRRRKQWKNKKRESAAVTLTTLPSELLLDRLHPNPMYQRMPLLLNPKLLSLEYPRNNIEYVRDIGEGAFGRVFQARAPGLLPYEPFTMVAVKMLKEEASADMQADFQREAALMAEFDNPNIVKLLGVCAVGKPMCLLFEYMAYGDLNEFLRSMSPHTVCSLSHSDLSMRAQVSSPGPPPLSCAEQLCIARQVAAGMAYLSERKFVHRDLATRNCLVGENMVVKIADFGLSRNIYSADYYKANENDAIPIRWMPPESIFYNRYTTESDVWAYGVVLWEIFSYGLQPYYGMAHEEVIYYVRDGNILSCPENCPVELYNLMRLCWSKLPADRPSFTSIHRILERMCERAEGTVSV
The conditions noted are these: at 1 µM.

Test [2] addresses Platelet-derived growth factor receptor alpha (Homo sapiens) (UniProt P16234). As to conditions: at 0.1 µM.
Test [3] has the same target. As to conditions: at 1 µM.
Test [4] deals with Platelet-derived growth factor receptor alpha (Homo sapiens), P16234 [D842V]. As to conditions: at 0.1 µM.
Platelet-derived growth factor receptor alpha (Homo sapiens), P16234 [D842V], sequence (P16234 whole entry D842V): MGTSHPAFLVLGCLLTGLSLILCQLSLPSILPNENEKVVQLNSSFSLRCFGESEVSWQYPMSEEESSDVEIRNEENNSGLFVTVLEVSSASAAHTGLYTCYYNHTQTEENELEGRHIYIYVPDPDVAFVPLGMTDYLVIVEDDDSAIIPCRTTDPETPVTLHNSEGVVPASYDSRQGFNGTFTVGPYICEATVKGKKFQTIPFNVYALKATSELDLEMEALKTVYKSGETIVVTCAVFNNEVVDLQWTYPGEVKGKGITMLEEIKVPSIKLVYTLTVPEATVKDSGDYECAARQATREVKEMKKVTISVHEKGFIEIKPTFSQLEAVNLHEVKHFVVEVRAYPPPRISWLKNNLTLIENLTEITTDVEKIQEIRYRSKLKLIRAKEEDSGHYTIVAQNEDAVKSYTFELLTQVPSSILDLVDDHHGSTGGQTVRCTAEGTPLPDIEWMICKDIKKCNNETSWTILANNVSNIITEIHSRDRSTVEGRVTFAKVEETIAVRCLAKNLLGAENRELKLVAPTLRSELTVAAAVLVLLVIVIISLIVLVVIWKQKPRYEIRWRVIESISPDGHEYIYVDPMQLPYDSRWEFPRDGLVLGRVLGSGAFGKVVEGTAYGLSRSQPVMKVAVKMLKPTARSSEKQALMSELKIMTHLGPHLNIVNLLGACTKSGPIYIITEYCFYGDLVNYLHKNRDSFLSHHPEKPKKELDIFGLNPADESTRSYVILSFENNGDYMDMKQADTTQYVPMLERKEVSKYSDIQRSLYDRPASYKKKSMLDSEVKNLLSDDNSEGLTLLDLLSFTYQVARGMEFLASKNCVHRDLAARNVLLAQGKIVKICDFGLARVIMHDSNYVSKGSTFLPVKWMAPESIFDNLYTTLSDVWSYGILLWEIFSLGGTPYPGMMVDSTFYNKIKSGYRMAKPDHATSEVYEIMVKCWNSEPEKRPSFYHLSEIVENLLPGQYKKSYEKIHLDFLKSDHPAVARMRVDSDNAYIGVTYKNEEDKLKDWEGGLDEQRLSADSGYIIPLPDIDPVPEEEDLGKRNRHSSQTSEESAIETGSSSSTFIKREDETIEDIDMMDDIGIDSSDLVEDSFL
Test [5] has the same test system. The conditions noted are these: at 1 µM.
Test [6] deals with Platelet-derived growth factor receptor alpha (Homo sapiens), P16234 [T674I]. The conditions noted are these: at 0.1 µM.
Platelet-derived growth factor receptor alpha (Homo sapiens), P16234 [T674I], sequence (P16234 whole entry T674I): as the sequence (P16234 whole entry D842V) above, with T674I, V842D counted along it
Test [7] has the same test system. As to conditions: at 1 µM.
For test [8], the system named is Platelet-derived growth factor receptor alpha (Homo sapiens), P16234 [V561D]. The conditions noted are these: at 0.1 µM.
Platelet-derived growth factor receptor alpha (Homo sapiens), P16234 [V561D], sequence (P16234 whole entry V561D): as the sequence (P16234 whole entry D842V) above, with V561D, V842D counted along it
The test system is the same in test [9]. As to conditions: at 1 µM.
Test [10] concerns the target Platelet-derived growth factor receptor beta (Homo sapiens) (UniProt P09619). As to conditions: at 0.1 µM.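 Further: reported value is the mean percent inhibition of the kinase.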

Platelet-derived growth factor receptor beta (Homo sapiens), sequence (P09619 whole entry): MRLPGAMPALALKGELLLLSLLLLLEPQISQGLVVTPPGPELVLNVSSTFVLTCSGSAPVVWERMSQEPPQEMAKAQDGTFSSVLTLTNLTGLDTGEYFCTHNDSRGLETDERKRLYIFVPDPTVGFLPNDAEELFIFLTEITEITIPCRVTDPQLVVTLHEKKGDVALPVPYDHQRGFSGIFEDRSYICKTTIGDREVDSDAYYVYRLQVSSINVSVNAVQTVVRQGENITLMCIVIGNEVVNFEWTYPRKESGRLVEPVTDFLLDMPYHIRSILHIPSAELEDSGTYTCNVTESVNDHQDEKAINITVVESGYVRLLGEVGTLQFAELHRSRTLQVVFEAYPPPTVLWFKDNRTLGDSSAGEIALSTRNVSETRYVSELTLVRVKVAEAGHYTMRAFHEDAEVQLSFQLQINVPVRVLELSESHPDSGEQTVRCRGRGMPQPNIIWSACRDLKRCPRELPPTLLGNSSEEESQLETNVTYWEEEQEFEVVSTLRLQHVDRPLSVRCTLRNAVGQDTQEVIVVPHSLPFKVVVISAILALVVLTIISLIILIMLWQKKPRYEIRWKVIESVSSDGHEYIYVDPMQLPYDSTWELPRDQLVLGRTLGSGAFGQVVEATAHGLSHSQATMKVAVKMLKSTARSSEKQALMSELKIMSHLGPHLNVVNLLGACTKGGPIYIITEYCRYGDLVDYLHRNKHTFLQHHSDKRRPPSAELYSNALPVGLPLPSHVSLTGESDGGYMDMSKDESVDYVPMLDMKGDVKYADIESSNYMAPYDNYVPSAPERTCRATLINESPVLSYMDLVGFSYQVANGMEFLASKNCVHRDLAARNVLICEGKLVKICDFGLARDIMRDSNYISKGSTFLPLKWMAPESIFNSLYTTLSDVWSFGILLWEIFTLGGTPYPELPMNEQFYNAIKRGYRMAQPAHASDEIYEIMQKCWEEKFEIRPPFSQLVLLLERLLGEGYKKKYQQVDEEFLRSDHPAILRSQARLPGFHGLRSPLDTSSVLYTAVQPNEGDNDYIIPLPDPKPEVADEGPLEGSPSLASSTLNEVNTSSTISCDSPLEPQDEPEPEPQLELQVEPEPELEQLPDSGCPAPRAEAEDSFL
Platelet-derived growth factor receptor alpha (Homo sapiens), sequence (P16234 whole entry): as the sequence (P16234 whole entry D842V) above, with V842D counted along it

Usually inhibition stands for the relative decrease from the control value, in per cent. Consider `FC(F)(F)c1cccc(-c2nn3ncccc3c2-c2ccnc(Nc3ccc4c(c3)OCCO4)n2)c1`, for which the inhibition was 2.21% in [1]; 5.63% in [2]; 15.1% in test [3]; 3.38% in [4]; 5.8% in test [5]; 2.79% in [6]. For the same compound, the inhibition in [7] is 3.91%; in test [8] it was 1.96%; in test [9], 15.8%; in [10] it was 6.05%.
`c1ccc(COc2ccc(Nc3ncnc4ccc(-c5ccco5)cc34)cc2)cc1`: the inhibition in test [1] turned out to be 1.01%; in [2], 3.81%; in test [3], 6.96%; in [4] it was 2.63%; in test [5], 3.21%; in test [6] it was 2.49%. In addition, the inhibition is 3.6% in [7], 2.39% in test [8], 2.43% in [9] and -0.23% in test [10].
For the compound `COc1cccc(-c2c[nH]c3c(N/N=C/c4ccncc4)ncnc23)c1`, the inhibition in test [1] is 48.8%; in test [2] it was 64%; in test [3] it was 82.8%; in [4], 72.2%; in [5], 94.4%; in [6] it was 21.8%. Also, the inhibition in [7] was found to be 82.2%; in [8], 59.7%; in test [9], 93%; in [10], 55%.
`NS(=O)(=O)c1ccc(N/N=C2\C(=O)Nc3ccc4ncccc4c32)cc1`: the inhibition was determined as 49.5% in test [1]; 58.9% in test [2]; 82.2% in test [3]; 63.4% in test [4]; 92.3% in test [5]; 16.7% in [6]. The inhibition in test [7] came to 73.6%; in test [8], 54.5%; in [9] it was 92.4%; in [10], 63.2%.
Turning to `CC(C)(CO)CNC(=O)c1ccc2c(c1)/C(=N/Nc1ccc(S(N)(=O)=O)cc1)C(=O)N2`, the inhibition in [1] was 21.6%; in [2] it was 18.7%; in test [3] it was 62.5%; in test [4], 23.2%; in test [5] it was 77.3%; in test [6], -0.15%. The inhibition came out at 6.93% in [7], 15.7% in test [8], 65.4% in [9] and 38.7% in [10].
`CC1=C(C(=O)Nc2cc(Cl)c3[nH]ncc3c2)C(c2ccc(C(F)(F)F)cc2)CC(=O)N1` (stereo not given): the inhibition in test [1] came out at 9.6%; in test [2], 4.87%; in test [3], 8.87%; in test [4], 2.44%; in test [5], 4.3%; in test [6], 5.17%. The inhibition in [7] came out at 7.54%; in [8] it was 4.08%; in test [9] it was 4.27%; in test [10], 0.58%.
`NS(=O)(=O)c1ccc(Nc2ncc(-c3ccccc3)o2)cc1`: the inhibition in [1] worked out at 12.4%; in test [2], 7.81%; in test [3], 34.8%; in [4], 1.5%; in test [5], 10.2%; in [6] it was 14.4%. Moreover, the inhibition in [7] was 65.1%; in test [8], 25.7%; in test [9] it was 50.5%; in [10], 12%.
In the case of `COc1cc(/C=N/Nc2ncnc3[nH]ncc23)ccc1O`, the inhibition in test [1] stood at 22.6%; in test [2], 27.3%; in [3], 72.4%; in test [4], 28.4%; in [5] it was 80.8%; in [6], 3.77%. Moreover, the inhibition in [7] was found to be 16.5%; in test [8] it was 25%; in test [9], 76.3%; in test [10], 21.9%.
Turning to `COc1ccc(-c2oc3ncnc(N)c3c2-c2ccc(NC(=O)Nc3cc(C(F)(F)F)ccc3F)cc2)cc1`, the inhibition is 101% in test [1]; 38.6% in test [2]; 88.9% in test [3]; 6.4% in test [4]; 54.4% in [5]; 18% in test [6]. Moreover, the inhibition in [7] amounted to 72.1%; in test [8], 26.6%; in test [9], 86.2%; in test [10] it was 20.2%.
For the compound `CCn1cc(-c2ccnc3[nH]ccc23)c(-c2cccc(NC(=O)Nc3ccc(OCc4ccccc4)cc3)c2)n1`, the inhibition was -5.2% in test [1]; 1.29% in [2]; 7.03% in test [3]; 1.41% in test [4]; 2.72% in [5]; 0.5% in test [6]. For the same compound, the inhibition in [7] was 1.13%; in test [8], -0.44%; in [9], 1.14%; in test [10], 2.04%.
As to `CCn1c(-c2nonc2N)nc2ccccc21`, the inhibition in test [1] was 4.12%; in [2] it was 6.47%; in [3], 8.29%; in test [4], 2.53%; in test [5], 2.64%; in [6], 2.43%. In addition, the inhibition amounted to 3.19% in test [7], 1.19% in [8], 1.67% in [9] and 2.55% in [10].
On to `COC(=O)Nc1nc2ccc(Oc3ccc(NC(=O)Nc4cccc(Cl)c4)cc3)cc2[nH]1`, for which the inhibition is 33.2% in test [1]; 62.2% in test [2]; 76.9% in test [3]; 2.44% in test [4]; 8.07% in test [5]; 76.6% in test [6]. Also, the inhibition amounted to 85.5% in [7], 74.6% in [8], 92.6% in test [9] and 12.2% in test [10].
Turning to `CCOc1ccc2c(-c3ccnc(Nc4cccc(C(F)(F)F)c4)n3)cnn2n1`, the inhibition in test [1] stood at 1.27%; in test [2], 9.61%; in test [3], 27.3%; in [4] it was 2.8%; in test [5] it was 10.2%; in test [6], 3.74%. The inhibition in [7] worked out at 9.48%; in test [8], 2.96%; in [9], 15.9%; in test [10], 7.67%.
As to `COc1ccc(-c2nn3ncccc3c2-c2ccnc(Nc3ccc4c(c3)OCCO4)n2)cc1`, the inhibition in test [1] was -1.95%; in [2] it was 6.34%; in test [3], 29.6%; in test [4], 0.81%; in test [5], 11.7%; in [6] it was 4.01%. Moreover, the inhibition in test [7] worked out at 15.3%; in [8] it was 6.6%; in test [9], 39.6%; in test [10] it was 4.03%.
